ChEMBL document CHEMBL1201862, “PubChem BioAssay data set” (2004)
Results with a measured potency or affinity are listed apart.

Assay: A High Throughput Confirmatory Assay used to Identify Novel Compounds that Inhibit Mycobacterium Tuberculosis in the absence of Glycerol using Purified and Synthesized Compounds (4).
Type: functional

SMILES: Cc1cc(Br)ccc1NC(=O)c1cnc(N2CCN(c3ccccn3)CC2)c2ccccc12
- IC90: > 51.1 µM (active)
